EP2 antag: inhibitors of human EP2 prostaglandin E2 receptor; P43116; C6 glioma cells expressing human EP2, cAMP TR-FRET; cells stimulated with saturating PGE2; inhibition, % at 25 µM; hit rate 0.52% among 260,000;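 active means percent inhibition above 40 after rounding to a whole number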;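 further: rat C6 glioma host cells with rolipram phosphodiesterase inhibitor present; the protocol text gives 20 µM as final concentration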
PG9 Ab binder: small molecules binding HIV-1 gp120 antibody PG9 | TR-FRET gp120-PG9 antibody binding | inhibition, % at 6.7 µM | hit rate 0.43% among 360,000; in the data active means inhibition above about 8.5%
RAM inhibit: inhibitors of the yeast RAM network | S. cerevisiae dse1pr::URA3 reporter, 5-FOA growth OD615, 2 d; analog-sensitive cbk1-as2 kinase mutant strain | inhibition, % at 50 µM | hit rate 1.8% among 190,000;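 active means inhibition above a set limit, 3 SD over mean compound inhibition, cut at about 8.4% in these data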;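 further: inhibition rescues growth on 5-FOA so higher OD means more RAM inhibition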
EP2 modulator: EP2 receptor (human) modulation; hit rate 0.83% among 260,000; induction, % at 25 µM; AID 940; P43116; EP2-expressing cells, cAMP HTRF FRET, PGE2 co-stimulation;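 active means compounds whose cAMP rise, as percent of the full-agonist control response, exceeds 60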;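 further: rat C6 glioma line stably carrying human EP2 under a CMV promoter; the protocol text gives 20 µM as final concentration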
NR1D1 modulator: modulators of human Rev-erb alpha DNA binding; P20393; Rev-erbα–FITC-DNA binding, fluorescence polarization, 90 min; activity, % at 10 µM; hit rate 0.79% among 370,000; AID 1259318;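 active means activity above about 14%, limit read from the data; passing the limit was not always enough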
Target sequence (P20393 whole entry, looked up): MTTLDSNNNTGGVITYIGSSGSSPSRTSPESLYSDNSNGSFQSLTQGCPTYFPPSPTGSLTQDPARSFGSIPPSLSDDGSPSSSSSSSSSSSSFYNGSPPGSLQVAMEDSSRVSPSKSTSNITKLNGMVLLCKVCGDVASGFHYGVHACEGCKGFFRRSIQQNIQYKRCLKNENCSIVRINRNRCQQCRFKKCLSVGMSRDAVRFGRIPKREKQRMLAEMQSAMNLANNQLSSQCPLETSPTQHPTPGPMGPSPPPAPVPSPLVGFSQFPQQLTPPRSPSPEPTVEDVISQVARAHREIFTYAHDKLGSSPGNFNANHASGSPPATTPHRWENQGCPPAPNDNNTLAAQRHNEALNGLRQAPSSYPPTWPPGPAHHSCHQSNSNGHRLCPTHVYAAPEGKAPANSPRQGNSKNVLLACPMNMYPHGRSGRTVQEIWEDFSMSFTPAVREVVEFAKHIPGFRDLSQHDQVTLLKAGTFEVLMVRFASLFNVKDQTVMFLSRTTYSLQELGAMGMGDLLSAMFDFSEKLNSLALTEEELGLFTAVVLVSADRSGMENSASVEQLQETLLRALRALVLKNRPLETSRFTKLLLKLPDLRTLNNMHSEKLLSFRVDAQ
SKN-1 inh: blocks SKN-1 activity in C. elegans; inhibition, % at 21.8 µM; C. elegans VP596 Pgst-4::GFP/RFP ratio, acrylamide-induced, 24 h; hit rate 0.49% among 360,000; AID 624304;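 active means interference check ratio from 0.5 to 1.5 plus GFP to RFP signal ratio inhibition reaching or exceeding a fixed threshold, cut at about 30% in these data, passing the limit was not always enough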
Large screens that a line does not name were inactive; ! = not confirmed by another sample. The list is not random: actives were taken first. Their share in the collection is about 2.9%.

Cc1ccc(-c2csc(NC(=O)CSc3nc4ccccc4[nH]3)n2)cc1	RAM inhibit 9.8
CCOC(=O)c1ccc(COC(=O)CNS(=O)(=O)c2ccccc2)cc1	none
COC(=O)c1ccc(NC(=O)COC(=O)c2ccccn2)cc1	none (no result: PG9 Ab binder, RAM inhibit, NR1D1 modulator, SKN-1 inh)
Cc1cc(-c2cnc(C)nc2C2CCN(C(=O)CCn3nccc3C)CC2)on1	none (no result: EP2 antag, PG9 Ab binder, RAM inhibit, NR1D1 modulator, SKN-1 inh)
Fc1cccc(Oc2nc3ccccc3n3cccc23)c1	EP2 modulator 62
CCn1c(COc2cccc(C)c2)nnc1SCC(=O)Nc1cccc(C(=O)OC)c1	none
COc1cc(SC)ccc1C(=O)Nc1nccs1	SKN-1 inh 44
Cc1cc2cc(CN(CCO)C(=S)NCCc3ccccc3)c(=O)[nH]c2cc1C	none (no result: PG9 Ab binder, RAM inhibit, NR1D1 modulator, SKN-1 inh)
CC(=O)c1ccc(Nc2nc(-c3ccccn3)cs2)cc1	none (no result: PG9 Ab binder, RAM inhibit, NR1D1 modulator, SKN-1 inh)
CCOC(=O)c1c(NC(=O)c2ccc(C)cc2)sc2c1CC(C)(C)OC2	RAM inhibit 10
CCCSC1=N/C(=C\C=C\c2ccco2)C(=O)S1	none
O=C(Nc1ccc(F)cc1)Nc1cc(S(=O)(=O)N2CCOCC2)ccc1N1CCCC1	none
COc1ccc(C(=O)[C@H]2CCCN(C(=O)C3CC3)C2)cc1	none (no result: PG9 Ab binder, RAM inhibit, NR1D1 modulator, SKN-1 inh)
COc1ccc(Cc2nc(-c3ccc(-n4cccc4)cc3)no2)cc1	none
CCC(=O)n1nc(NCc2ccccc2OC)nc1NCc1ccccc1OC	RAM inhibit 9.2
Fc1ccccc1-c1nc(-c2ccc(Br)o2)no1	SKN-1 inh 72.0 (no result: EP2 antag, RAM inhibit, EP2 modulator)
CCn1c(CSc2n[nH]c(N)n2)nc2cc(C(=O)O)ccc21	SKN-1 inh 37
CCOc1ccc2[nH]c(=O)c(CN(Cc3ccco3)Cc3nnnn3C3CCCC3)cc2c1	EP2 modulator 64 (no result: PG9 Ab binder, RAM inhibit, NR1D1 modulator, SKN-1 inh)
CCOC(=O)c1c(C)n(OCc2ccccc2)c2ccc3nonc3c12	RAM inhibit 10
Cc1ccc(C)c(NC(=O)CSc2nc3nc(-c4cccs4)cc(C(F)(F)F)c3c(=O)[nH]2)c1	none (no result: RAM inhibit)
COc1ccccc1-c1cc(SC)c(C#N)c(=O)o1	RAM inhibit 9.3
CCc1nnc(NC(=O)CSc2nc(C3CC3)nc3sc4c(c23)CCC(C)C4)s1 (configuration not stated)	none (no result: PG9 Ab binder, RAM inhibit, NR1D1 modulator, SKN-1 inh)
Cc1cc([N+](=O)[O-])nn1CCCC(=O)Nc1cc(Oc2ccccc2)cc([N+](=O)[O-])c1	RAM inhibit 10
Cc1ccc(S(=O)(=O)NCC(=O)OCc2nnc(-c3ccccc3)o2)cc1C	none
COc1ccccc1C1(O)CCN(CC(O)c2ccc3c(c2)CCO3)CC1 (configuration not stated)	none (no result: PG9 Ab binder, RAM inhibit, NR1D1 modulator, SKN-1 inh)
CN(C)c1oc(-c2ccco2)nc1C#N	SKN-1 inh 59.2
c1ccc(CCNc2nc(-c3ccncc3)nc3ccccc23)cc1	EP2 antag 46 (no result: RAM inhibit)
CCc1nc2ccc(F)cc2c(C(=O)NCc2ccco2)c1C	none (no result: PG9 Ab binder, RAM inhibit, NR1D1 modulator, SKN-1 inh)
CCOC(=O)Cc1csc(NC(=S)NC(=O)c2ccccc2Br)n1	RAM inhibit 8.6
COc1ccc(N2CN=c3s/c(=C\c4ccc(C)o4)c(=O)n3C2)cc1	none (no result: PG9 Ab binder, RAM inhibit, NR1D1 modulator, SKN-1 inh)
COCCn1c(=O)c2ccccc2c2ccccc2c1=O	none
CC(C)S(=O)(=O)c1csc(NC(=O)Nc2cccc([N+](=O)[O-])c2)c1Cl	EP2 antag 54 (no result: RAM inhibit)
CC(=O)N(/N=C1\Sc2ccccc2C1=O)c1ccc(C)cc1C	SKN-1 inh 43
CNc1oc(-c2ccc(C)cc2)nc1P(=O)(c1ccccc1)c1ccccc1	EP2 modulator 61
O=C(CN1C(=O)[C@H]2CCCN2C(=O)c2ccccc21)NCc1ccccc1	none (no result: PG9 Ab binder, RAM inhibit, NR1D1 modulator, SKN-1 inh)
Cc1cc(-c2cccs2)c2c(n1)sc1c(=O)[nH]c(=O)[nH]c12	EP2 antag 47
COc1ccccc1-c1nnc(SCC(=O)Nc2sc3c(c2C#N)CCCC3)n1C	none (no result: PG9 Ab binder, RAM inhibit, NR1D1 modulator, SKN-1 inh)
Cc1ccc(-n2c(SCC(=O)Nc3cc(C)on3)nc3c([nH]c4ccccc43)c2=O)cc1	none (no result: EP2 antag)
CCN(CC)S(=O)(=O)c1cccc(-c2nnc(SCC(=O)c3cc(C)n(C4CC4)c3C)o2)c1	SKN-1 inh 42 (no result: RAM inhibit, EP2 modulator)
CCOC(=O)C(CSCC(=O)c1ccc(Cl)cc1Cl)NC(=O)OC(C)(C)C (configuration not stated)	SKN-1 inh 36
CCOC(=O)c1c(C)nc2c(c1-c1ccccc1)C(=O)c1ccccc1-2	EP2 modulator 61
Fc1ccc(-c2nnc(-c3ccc4ccccc4c3)o2)cc1	SKN-1 inh 43 (no result: EP2 antag, RAM inhibit, EP2 modulator)
CCn1c(CSc2nnc(-c3cccnc3)n2-c2ccccc2C)nc2cc(C(=O)O)ccc21	none (no result: EP2 antag, PG9 Ab binder, NR1D1 modulator, SKN-1 inh)
CCOC(=O)/C(=C\c1cn(C)c2ccccc12)[N+](=O)[O-]	EP2 antag 41.5
CN(C)CCCn1c2c3ccccc3ccc2c2oc(=O)c3ccccc3c21	EP2 antag 74 (no result: RAM inhibit)
Oc1ccc(C=NNC(=S)Nc2ccccc2)nc1	SKN-1 inh 44.6 (no result: EP2 antag, RAM inhibit, EP2 modulator)
Cc1ccc(S(=O)(=O)N(C)C)cc1NC(=O)COC(=O)/C=C/c1cnc2ccccc2n1	RAM inhibit 8.9
Cc1cccc(OCc2nc(C#N)c(NCc3ccc4c(c3)OCO4)o2)c1	RAM inhibit 10.6
CCc1nc2sc3c(c2c2nnc(SCC(=O)Nc4ccc(N(C)C)cc4)n12)CCCC3	none (no result: PG9 Ab binder, RAM inhibit, NR1D1 modulator, SKN-1 inh)
O=C(CC1CC2CCC1C2)N1CCC(O)(c2ccccn2)CC1 (configuration not stated)	none (no result: PG9 Ab binder, RAM inhibit, NR1D1 modulator, SKN-1 inh)
COc1cccc(-c2cc(C(=O)O)c3cc4ccccc4cc3n2)c1OC	none (no result: EP2 antag, RAM inhibit, EP2 modulator)
O=C(O)c1ccc(/C=N/NC(=O)C(O)(c2ccccc2)c2ccccc2)cc1	none (no result: EP2 antag, RAM inhibit, EP2 modulator)
O=c1cc(-c2ccccc2)oc2cc(O)ccc12	none (no result: EP2 antag, RAM inhibit, EP2 modulator)
O=C(Nc1nc2ccccc2o1)Nc1ccccc1Cl	EP2 antag 41 (no result: PG9 Ab binder, RAM inhibit, NR1D1 modulator, SKN-1 inh)
CN1C2=C(C(=O)CCC2)C(c2cc(Cl)ccc2O)C2=C1CCCC2=O	none (no result: PG9 Ab binder, RAM inhibit, NR1D1 modulator, SKN-1 inh)
c1ccc(-c2ccc(-n3ccnc3)cc2)cc1	SKN-1 inh 82
CN(C)c1ccc(/C=N/NC(=O)c2cccc(C(=O)N/N=C/c3ccc(N(C)C)cc3)n2)cc1	RAM inhibit 9.9
CCc1nnc(NC(=O)CN2CCCCCC2)s1	none (no result: PG9 Ab binder, RAM inhibit, NR1D1 modulator, SKN-1 inh)
NC(N)=N[C@@H]1C(O)[C@H](N=C(N)N)[C@@H](O)C(O)[C@H]1O (some centres not stated)	EP2 antag 51 (no result: PG9 Ab binder, RAM inhibit, NR1D1 modulator, SKN-1 inh)
COCCn1c(SCC(=O)Nc2cccc(C)c2)nnc1C(C)C	SKN-1 inh 37
